Bioassay records from PubChem BioAssay.
Shown is part of a subset that was picked to be rich in hits.
TTR transcr act – TTR transcription activators in neuroblastoma reporter cells, primary screen, cell-based, luminescence, SH-SY5Y, TTR promoter Gaussia luciferase; 100% = recombinant luciferase protein wells; activation, % at 16.7 µM; actives 1.3% (n = 92,000); AID 1117267, 2014;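 active means activation above the mean of all tested compounds plus 3 SD, cut at about 9.5% in these data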;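 further: cells exposed to compounds for one day before reading; 0% = median of all test compound wells on the plate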
HuH7 TTR inh – TTR promoter reporter inhibitors in hepatoma cells, counter-screen for TTR transcription activator project, cell-based, luminescence, HuH7 hepatoma. shares compounds with TTR transcr act. HuH7 TTR promoter-Gaussia luciferase reporter. actives 4% (n = 1,100). inhibition, % at 16.7 µM;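 active means average inhibition above the solvent-only control wells' mean plus 3 SD, cut at about 15% in these data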;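 further: 0% = cells with DMSO only and 100% = cells with inhibitor control FD; inhibitors lower well luminescence so higher value means more inhibition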
TTR up confirm – TTR transcription activators, retest, confirmation, cell-based, luminescence, SH-SY5Y, triplicate | shares compounds with TTR transcr act | SHSY5Y TTR promoter Gaussia luciferase; 100% = purified Lucia enzyme wells, no cells | activation, % at 16.7 µM | 1,100 tested, under 10 active;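 active means mean activation above a set limit taken from the earlier primary screen, cut at about 11% in these data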;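 further: 0% = DMSO-treated cells and 100% = recombinant Lucia luciferase without cells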
Numbers without * were called inactive.

SMILES	TTR transcr act	others
O=C(CSc1nnc(-c2cccs2)o1)NCc1ccco1	13*	HuH7 TTR inh=-11;TTR up confirm=1
COc1ccc2oc(=O)c(C(=O)NCc3ccco3)cc2c1	0
COc1ccc(CNC2CCC23CCCCC3)cc1OC (stereo not given)	-1
Cc1ccc(Cn2cc(COC(=O)N3CCOCC3)nn2)cc1	-1
CSc1ccc(S(=O)(=O)N2CCC(C(=O)NC3CC3)CC2)cc1	18*	HuH7 TTR inh=-18;TTR up confirm=1
Cc1ccc(N2C(=O)/C(=C/c3ccco3)SC2=S)cc1	-2
CCn1c(=O)n2n(c1=O)[C@H]1C[N+](Cc3ccc4c(c3)OCO4)=C(N)NC1=C(C)C2	1
O=S(=O)(NCc1cccs1)NCc1ccccc1F	4
COCC(=O)Nc1cc(OC)c(Cl)cc1OC	-2
COc1ccc2c(c1)Sc1ccc(Cl)cc1N2	-1
CCCC/C=C1/[C@@H](CC)N(Cc2ccc(OC)cc2OC)C2=N[C@@H](c3ccccc3)CC(=O)N21	2
O=C(COc1ncnc2ccccc12)Nc1cc([N+](=O)[O-])ccc1Cl	38*	HuH7 TTR inh=-4;TTR up confirm=0
COc1ccccc1NS(=O)(=O)c1cc(NC(C)=O)ccc1N1CCCCC1	0
COc1cccc(C2CC(c3cccs3)=NN2C(=S)Nc2ccccc2)c1OC (stereo not given)	2
COc1ccccc1C(=O)C1CCCN(C(=O)c2ccc3c(c2)OCCO3)C1 (stereo not given)	1
COc1ccc(CCn2c(C)nc3ccccc3c2=O)cc1OC	0
CCSc1nnc([C@@H]2CCCN2C(=O)OC(C)(C)C)o1	1
COC(=O)[C@@]12CCCCC=C1N(CCc1ccc(Cl)cc1)C(=O)[C@H]2CC(=O)NCCC(C)C	1
C[C@H]1CCCN1c1ccc2c(c1)OCCCN(C1CC1)S2(=O)=O	0
Cc1cccc(OCC(=O)Nc2ccncc2)c1	-2
O=C(NCCc1ccccc1)OCc1cn(-c2c(F)cccc2F)nn1	1
CCCCn1c(SCC(=O)N2CCc3ccccc32)nnc1-c1ccncc1	17*	HuH7 TTR inh=-10;TTR up confirm=-1
CCOC(=O)c1cc(OCC)c2c(ccc3ccccc32)n1	0
C[C@@H]1Cc2cc(O)cc(O)c2C(=O)O1	0
CCC[C@H]1[C@@H](NS(=O)(=O)c2ccccc2[N+](=O)[O-])CC[C@@]23CCCN2C(=O)CCC[C@@H]13	-1
SMILES	TTR transcr act	others
CCCn1c(C(C)Nc2nc(-c3ccc(OC)cc3)cs2)nc2ccccc21 (stereo not given)	7
C=CCN1C(=O)[C@H](CC(=O)NCCCOCCCC)[C@@]2(C(=O)OCC)CCCC=C12	0
CC1CC1C(=O)OCC(=O)Nc1ccc(N=Nc2ccccc2)cc1 (stereo not given)	-2
CC(=O)N(C)c1cccc([N+](=O)[O-])c1	0
O=C(NNC1CC(=O)N(c2ccc(Cl)cc2)C1=O)c1ccccn1 (stereo not given)	-1
C/C(=N\NC(=O)C(O)c1ccccc1)c1ccc(Cl)cc1 (stereo not given)	23*	HuH7 TTR inh=-11;TTR up confirm=0
CC(C)CC(NC(=O)C(Cc1ccc(OCc2ccccc2)cc1)NC(=O)OC(C)(C)C)C(N)=O (stereo not given)	-3
Nc1cc(C(=O)OCC(=O)NNC(=O)c2ccccc2F)ccc1Cl	4
CCCCn1c(N)c(N(CC(C)C)C(=O)CN2C(=O)NC3(CC(C)CC(C)(C)C3)C2=O)c(=O)[nH]c1=O (stereo not given)	11*	HuH7 TTR inh=-3;TTR up confirm=0
COC(=O)CN(c1ccc(C(C)C)cc1)S(=O)(=O)c1c(C)[nH]c(=O)[nH]c1=O	3
O=C(c1ccccc1)N(Cc1nc2ccccc2c(=O)[nH]1)C1CCCC1	0
COc1ccccc1N1CCN(S(=O)(=O)CCNC(=O)C2CCCC2)CC1	-1
O=C(CO/N=C/c1ccc(Cl)cc1Cl)NNC(=O)c1ccc(Cl)cc1Cl	0
CC1(c2ccccc2)NC(=O)N(CC(=O)N(c2ccccc2)C2CCS(=O)(=O)C2)C1=O (stereo not given)	14*	HuH7 TTR inh=-17;TTR up confirm=2
COc1ccc(-c2nc3ccc(C)cn3c2Cc2ccccc2)cc1OC	-1
FC(F)(F)c1cc(CNC2CCC23CCCCC3)ccc1Cl (stereo not given)	1
O=C(Nc1ccc(N2C(=O)CC(c3ccccc3)C2=O)c(Cl)c1)c1ccccn1 (stereo not given)	38*	HuH7 TTR inh=-4;TTR up confirm=1
O=C(c1ccoc1)N1CCCC(N2CCN(c3cccc(C(F)(F)F)c3)CC2)C1 (stereo not given)	0
